Assay outcomes: PubChem, several laboratories
Shown are actives, neighbours in structure and some others; about 3.2% of the full set was active somewhere.
ERa SRC1 inh = blocks coactivator binding to human estrogen receptor alpha; TR-FRET ER-alpha LBD / SRC-1 peptide, estradiol-bound; AID 629; P03372; inhibition, % at 25.6 µM; 86,000 compounds, 1.7% hits; in the data active = inhibition above about 50%
ERb coact inh = blocks coactivator binding to human estrogen receptor beta | 86,000 compounds, 1.3% hits | AID 633 | inhibition, % at 25.6 µM | TR-FRET ER-beta LBD / SRC1-Cy5 peptide binding; receptor agonist-loaded with 1 µM estradiol | Q92731;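 active = compounds whose percent inhibition of the receptor-coactivator binding signal exceeds about 50% in the single-dose screen, limit read from the data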
Target sequence (Q92731 whole entry, looked up, the tested form may be a part): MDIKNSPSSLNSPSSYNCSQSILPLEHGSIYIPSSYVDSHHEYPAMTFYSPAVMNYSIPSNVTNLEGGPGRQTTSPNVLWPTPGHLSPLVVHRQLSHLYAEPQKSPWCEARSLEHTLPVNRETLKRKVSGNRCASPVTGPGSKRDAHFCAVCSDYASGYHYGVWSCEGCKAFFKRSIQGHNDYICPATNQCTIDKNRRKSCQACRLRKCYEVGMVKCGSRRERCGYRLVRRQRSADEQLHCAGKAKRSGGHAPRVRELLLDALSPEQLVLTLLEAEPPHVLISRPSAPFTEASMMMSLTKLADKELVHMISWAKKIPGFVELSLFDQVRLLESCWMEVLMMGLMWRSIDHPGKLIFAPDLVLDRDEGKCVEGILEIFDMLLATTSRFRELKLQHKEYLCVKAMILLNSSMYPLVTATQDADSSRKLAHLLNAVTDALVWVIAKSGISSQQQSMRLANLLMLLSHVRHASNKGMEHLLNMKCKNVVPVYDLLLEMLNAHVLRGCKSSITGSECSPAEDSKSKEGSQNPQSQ
FAK inh = FAK (human) kinase inhibition; Q05397; biochemical FAK kinase activity assay; inhibition, %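 (tested at 7 µM)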; 97,000 compounds, 0.84% hits; AID 727; in the data active = inhibition above about 19%
ERa SRC1 pot = ER-alpha (human) coactivator binding potentiation; P03372; TR-FRET ERalpha-LBD/SRC-Cy5 coactivator binding, 2 h; 100 = basal binding, no effect; coactivator binding (% of control), % at 25.6 µM; 86,000 compounds, 1.3% hits; in the data active = activity above about 200%;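 note: binding measured in presence of low estradiol as agonist stimulus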
A number is an active result; - = inactive; . = no result given; [ ] = dose if it differs, or a comment.

SMILES	ERa SRC1 inh	ERb coact inh	FAK inh	ERa SRC1 pot
COc1ccc2nc(-c3ccc(N)cc3)[nH]c2c1	-	-	-	-
CCn1c(CSCc2ccc(F)cc2)nnc1SCC(=O)N1CCN(c2ccccc2)CC1	.	.	-	.
Cn1c(SCC(=O)NC2CCCCC2)nnc1-c1cc2cc(Cl)ccc2o1	-	-	-	429[fluorescence artefact?]
CCOc1cccc(-c2nnc3sc(-c4cc(OC)c(OC)c(OC)c4)nn23)c1	73	-	.	-
Cc1ccc(-c2nn(C)c(=O)c3ccccc23)cc1CNC(=O)Cn1nc(-c2ccccc2)c2ccccc2c1=O	68[fluorescence artefact?]	-	-	-
CC(=C1C(=O)c2ccccc2C1=O)N1CCN(Cc2ccccc2)CC1	-	-	-	714[fluorescence artefact?]
O=C(Cn1c(N2CCN(c3ccccc3)CC2)nc2ccccc21)c1ccccc1	-	-	.	-
O=C(Cn1cnc2sc(-c3ccccc3)cc2c1=O)NCc1ccccc1	59[fluorescence artefact?]	63[fluorescence artefact?]	-	216
N#Cc1nc(-c2cccs2)oc1N1CCN(c2ccccc2)CC1	-	-	-	-
Cc1cc2oc(=O)cc(CN3CCOCC3)c2cc1C	-	-	-	-
O=C(Cn1cnc2sc(-c3ccccc3)cc2c1=O)NCc1ccco1	66[fluorescence artefact?]	-	-	-
CC1Cc2ccccc2N1C(=O)C1CCCN(S(=O)(=O)c2cccc3nsnc23)C1 (configuration not stated)	.	.	-	.
CC(=O)NC(Cc1ccc(F)cc1)C(=O)N1CCN(C(=O)NCc2ccccc2)CC1 (configuration not stated)	.	.	-	.
Cc1cc(-n2nc(C)cc2C)nc(NS(=O)(=O)c2ccccc2)n1	-	-	.	-
CC(C)(C)n1ncc(Oc2ccc(Oc3cnn(C(C)(C)C)c(=O)c3Cl)cc2)c(Cl)c1=O	-	-	-	-
CC(=O)c1c(COC(=O)c2ccncc2)nc2ccccc2[n+]1[O-]	-	61.8[fluorescence artefact?]	-	-
CCOC(=O)c1cnc2cc(-c3ccc(C(C)(C)C)cc3)nn2c1N	.	.	-	.
COc1ccc(OCC(=O)Nc2ccc(NC(=O)c3ccco3)cc2)cc1	-	-	-	-
N#CCSc1nnc2sc3ccccc3n12	87[fluorescence artefact?]	-	-	-
CC/C(=N/Nc1ccccc1)c1cnnc(-c2ccccc2)n1	82[fluorescence artefact?]	60	-	-
Cc1ccc(NC(=O)c2ccc(OC(=O)c3ccco3)cc2)cc1	-	-	-	372[fluorescence artefact?]
COc1cccc(-c2nnc3sc(-c4cccs4)nn23)c1	-	-	.	251
COc1ccc(C(C)C)cc1S(=O)(=O)n1cnc(C)c1	-	-	-	-
Cc1ccc2c(c1)c(=O)c1c3n2CCN(C(=O)CCl)C3CC1 (configuration not stated)	83[fluorescence artefact?]	72	-	-
CCOC(=O)c1[nH]c2ccc(Cl)cc2c1NC(=O)c1nonc1C	-	-	-	221.4[fluorescence artefact?]
SMILES	ERa SRC1 inh	ERb coact inh	FAK inh	ERa SRC1 pot
O=C(c1cnn2c(C(F)(F)F)cc(-c3ccc4c(c3)OCO4)nc12)N1CCCCC1	-	-	-	-
CN(C)c1ccc(NC(=O)c2cc3c(=O)n4ccccc4nc3n2C)cc1	100[fluorescence artefact?]	93[fluorescence artefact?]	-	-
C=CCn1c(SCC(=O)Nc2ccc(C(=O)OCC)cc2)nnc1-c1cccs1	-	-	.	755[fluorescence artefact?]
O=C(c1cccc(F)c1)N1CCN(C(=O)c2cc3ncc(Br)cn3n2)CC1	55	59	-	-
C=CCn1c(=O)c(C(=O)Nc2nnc(C)s2)c(O)c2ccccc21	-	-	.	-
C=CCn1c(SCC(=O)c2c(N)n(CCC)c(=O)n(C)c2=O)nc2sc(CC)cc2c1=O	-	-	-	445[fluorescence artefact?]
CCOC(=O)C1CCN(C(=S)Nc2cc(OC)c(OC)cc2C(=O)OC)CC1	-	-	-	-
O=c1c2c3nc4ccccc4nc3n(-c3cccc(F)c3)c2ncn1Cc1ccc2c(c1)OCO2	82[fluorescence artefact?]	61[fluorescence artefact?]	.	-
COC(=O)C1=C(O)/C(=C\c2ccc(O)c(OC)c2)N=C1C	-	-	-	-
COc1cc(C)c(S(=O)(=O)NCc2ccc3c(c2)OCO3)cc1C	66	-	-	-
O=C(Nc1ccc(N2CCOCC2)cc1)Nc1ccc2nc(-c3ccco3)c(-c3ccco3)nc2c1	53[fluorescence artefact?]	59[fluorescence artefact?]	-	-
CCOC(=O)N1CCN(CC(=O)Nc2ccc(Oc3ccccc3)cc2)CC1	-	-	-	-
O=C(Nc1ccc2nc(-c3ccco3)c(-c3ccco3)nc2c1)NC1CC1	100[fluorescence artefact?]	109[fluorescence artefact?]	92	-
N#C/C(=C(\O)Cc1ccccc1)c1nc2ccccc2[nH]1	-	-	-	408.8[fluorescence artefact?]
Cn1nc(CC(=O)Nc2ccc3c(c2)CCC3)c2ccccc2c1=O	-	-	.	-
Clc1ccc(SCc2cn3ccsc3n2)cc1	-	-	-	365.6[fluorescence artefact?]
O=c1[nH]c(=O)n(Cc2ccco2)c2c1C(C(F)(F)F)(C(F)(F)F)N=C(CCC1CCCCC1)N2	-	-	-	-
COCCCNC(=O)CS(=O)(=O)Cc1nc(-c2ccccc2C)oc1C	.	.	-	.
CC(=O)Oc1ccc(C(=O)Nc2ccc3c(c2)C(=O)N(CCC(=O)O)C3=O)cc1	-	-	-	709[fluorescence artefact?]
CCN(C(=O)c1ccc(C(C)(C)C)cc1)c1nnc(Cn2nnc3ccccc32)s1	-	-	-	-
Cc1ccc(S(=O)(=O)N2CCN(C(=O)CSc3ncc(C(F)(F)F)cc3Cl)CC2)cc1	69	-	-	-
CCN(CC)c1ccc(-c2c(C#N)c(N)nc(OC)c2C#N)cc1	-	-	-	212.5[fluorescence artefact?]
COc1ccc(-c2nnc3sc(COc4ccc(C)cc4)nn23)cc1	-	-	-	-
Cc1ccc(NC(=O)c2cc(-n3cnnc3)ccc2Cl)cc1	-	-	-	-
Cc1ccc(-c2noc(CN3C(C)CCCC3C)n2)cc1 (configuration not stated)	-	-	-	-
SMILES	ERa SRC1 inh	ERb coact inh	FAK inh	ERa SRC1 pot
Cc1noc(C)c1COC(=O)CCCc1nc2ccccc2s1	-	-	-	-
CCOC(=O)c1cnc(-n2nc(C)cc2C)nc1NCc1ccccc1	-	-	-	-
O=C(c1ccco1)N1CCN(C(c2cccs2)c2nnnn2C2CCCCC2)CC1 (configuration not stated)	-	-	-	-
CN1CCc2nc(SCCOc3ccccc3)c(C#N)cc2C1	-	-	-	-
CCOc1ccc(N(Cc2cc3cc(OC)ccc3[nH]c2=O)C(=O)C2CCCO2)cc1 (configuration not stated)	-	-	-	-
Cc1ccc(Cn2nc(C)c3cc(C(=O)OCC(N)=O)sc32)cc1	-	-	-	-
CCOC(=O)c1ccc(NS(=O)(=O)c2ccc(SC)cc2)cc1	-	-	-	-
COc1ccc(-c2cc(C(F)(F)F)n3ncc(C(=O)NCc4ccco4)c3n2)cc1	59	50[fluorescence artefact?]	-	-
CCOC(=O)C1CSC(CC(=O)Nc2ccc(Cl)c(Cl)c2)C(=O)N1 (configuration not stated)	-	-	-	-
CCOc1cc2[nH]c(=S)n(CCc3ccc(OC)c(OC)c3)c(=O)c2cc1OCC	57[fluorescence artefact?]	-	-	-
N#Cc1c(N)nc(SCC(=O)C23CC4CC(CC(C4)C2)C3)c(C#N)c1-c1ccc(Cl)cc1	-	-	-	479[fluorescence artefact?]
